The entries come from a sample that favours hits as a whole.
NTMT1 inh: Primary qHTS for Inhibitors of N-terminal methyltransferase 1 (NTMT1): MTaseGlo Assay. N-terminal Xaa-Pro-Lys N-methyltransferase 1 (Homo sapiens), Q9BV86. NTMT1 MTase-Glo SAH luminescence, purified enzyme. Potency, µM (series often up to 114 µM), for the others: at the top dose activity change, negative = inhibition, most hits filed as inhibitors. 59,000 tested, 2.5% active. AID 1645870, 2021;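 note: plate controls were DMSO vehicle for no effect and no enzyme for full effect; nearly all actives have a fitted effect of over 65% in size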
GALC G270D up: A Novel Cell-Based Assay to Identify Small Molecules for B -Galactocerebrosidase; 45,000 tested, 0.1% active; 145M-Twi-hGALC-G270D cells (Twitcher mouse brain line with human GALC G270D), HMU-beta-Gal fluorescence, 48 h; Potency, µM (titrated, usually from 57.5 µM), actives largely listed as activators; AID 1159614, 2016; P54803; note: 0% is about no effect; nearly all actives have a fitted effect of over 65% in size
Target sequence (P54803 whole entry G286D): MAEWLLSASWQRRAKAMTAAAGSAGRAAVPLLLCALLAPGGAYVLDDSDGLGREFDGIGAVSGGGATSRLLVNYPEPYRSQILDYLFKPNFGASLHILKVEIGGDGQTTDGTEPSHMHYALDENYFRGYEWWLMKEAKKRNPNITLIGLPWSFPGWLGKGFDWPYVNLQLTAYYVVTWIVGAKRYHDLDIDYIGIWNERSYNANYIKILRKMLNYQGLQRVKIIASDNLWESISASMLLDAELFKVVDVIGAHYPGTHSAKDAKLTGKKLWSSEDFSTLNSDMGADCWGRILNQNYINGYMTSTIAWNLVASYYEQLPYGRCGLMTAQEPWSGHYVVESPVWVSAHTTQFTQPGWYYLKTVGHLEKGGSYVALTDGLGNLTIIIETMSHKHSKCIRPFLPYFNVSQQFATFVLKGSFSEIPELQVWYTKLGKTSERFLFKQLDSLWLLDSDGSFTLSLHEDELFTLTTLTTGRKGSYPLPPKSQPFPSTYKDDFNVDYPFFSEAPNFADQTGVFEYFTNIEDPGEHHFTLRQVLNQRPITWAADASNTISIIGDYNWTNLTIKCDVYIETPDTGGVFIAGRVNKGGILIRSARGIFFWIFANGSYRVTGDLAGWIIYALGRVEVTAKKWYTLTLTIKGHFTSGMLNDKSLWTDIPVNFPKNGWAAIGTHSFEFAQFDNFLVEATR
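Fluorogenic HMU-b-Gal hydrolysis (0.1 mM final, pH 5.2 citrate-phosphate with 1 mg/mL sodium taurocholate; carbonate stop buffer) measures mutant GALC activity after compound treatment of live 145M-Twi Twitcher brain cells stably carrying human GALC-G270D, with wild-type GALC line alongside; activation sought.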
FH mod: Identification of activators of human fumarate hydratase by quantitative high-throughput screening; Fumarate hydratase, mitochondrial (Homo sapiens), P07954; FH coupled MDH/diaphorase resazurin fluorescence, 15 min; Potency, µM (top dose mostly 79.9 µM), inactives show at the top dose activity change, negative = inhibition, usual class: inhibitors; 54,000 tested, 0.22% active; note: % is set by controls: 0 for no effect and ±100 for the full control effect; the screen sought activators but most active calls are inhibition curves; nearly all actives have a fitted effect of over 45% in size
p53null 39C tox: qHTS Screen for Compounds that Selectively Target Cancer Cells with p53 Mutations: Cytotoxicity of p53 Null Cells at the Nonpermissive Temperature. Potency, µM (doses to about 46.1 µM), inactives show at the top dose activity, negative = cell killing, hits mostly cytotoxic. H1299 p53-null (neo) cells, 39C, ATPlite viability, 24 h. 55,000 tested, 0.97% active;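 note: 0% = DMSO only and -100% = full killing by 100 µM tamoxifen; nearly all actives have a fitted effect of over 50% in size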
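Cells seeded at 600/well, 37C overnight. Compound added (up to 46 uM), plates shifted to 39C for 24 hr. ATPlite added, luminescence read after 20 min at room temperature.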
p53null 32C tox: qHTS Screen for Compounds that Selectively Target Cancer Cells with p53 Mutations: Cytotoxicity of p53 Null Cells at the Permissive Temperature. H1299-neo p53 null cells, ATP luminescence, 24 h, 32C. Potency, µM (top dose mostly 46.1 µM), for the others: top-dose activity change, negative = cytotoxicity, hits mostly cytotoxic. 55,000 tested, 0.62% active;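 note: 0% = DMSO only and -100% = full killing by 100 µM tamoxifen; nearly all actives have a fitted effect of over 55% in size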
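AC50 values derive from Hill modelling of qHTS concentration-response data (up to 46 uM) in H1299-neo cells. Cells were treated 24 h at 32C following overnight attachment at 37C; viability was read as cellular ATP.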
* marks the source's active call; other numbers are inactive results; i = inactive; ? = inconclusive; · = not tested or not shown; ! = repeats disagree; [ ] = dose if it differs, or a comment. Calls come from the whole dose curve; as a rule, active = well fitted curve in the direction sought with a large enough effect; inconclusive = small, poorly fitted or top-dose-only effect, or another doubt; inactive = no such curve, though single readings can be large; an effect the other way counts as inactive or inconclusive. Potency is the fitted concentration of half-maximal effect.

SMILES	NTMT1 inh	GALC G270D up	FH mod	p53null 39C tox	p53null 32C tox
CCn1cc2nc(SCc3cccc(C)c3)n(CCc3ccccc3)c(=O)c2n1	10%	i	40µM*	23%	37%
NC(=O)c1cccc2cn(-c3ccc([C@@H]4CCCNC4)cc3)nc12	32µM*!	·	0%	·	·
CCn1c(=O)c2cc(C(=O)NCCCN(C)Cc3ccccc3)sc2c2ccccc21	?	i	?	?	-2%
COc1cc2ncnc(Nc3ccc(F)c(Cl)c3)c2cc1OCCCN1CCOCC1	13µM*!	i	-2%	·	·
CC(=O)N[C@@H](CCCCN)C(=O)N(C)[C@@H](CC(C)C)C(=O)N[C@H](C(=O)N(C)[C@@H](Cc1ccccc1)C(=O)N[C@H](Cc1ccccc1)C(N)=O)C(C)C	-17%[6.45 µM]	·	3%[6.31 µM]	·	·
CCOC(=O)C(CCc1ccccc1)NC1CSC(c2cccs2)CN(CC(=O)O)C1=O (configuration not stated)	-3%[57.5 µM]	·	6%	·	·
CCc1ccc(NC(=O)Cn2c(=O)c(CNc3ccccc3)cc3cc(OC)c(OC)cc32)cc1	-21%	i	-24%	2%	2%
Cc1ccccc1Nc1c(-c2ccc(N3CCOCC3)cc2)nc2ncccn12	-4%	i	-14%	13µM*	13µM*
COc1cc(/C=C(\C#N)c2nc3ccccc3[nH]2)ccc1OCc1ccccc1F	3%	i	-3%	-18%	-10%
COc1cc(C2c3c(-c4cc(C)ccc4O)n[nH]c3C(=O)N2Cc2ccco2)cc(OC)c1OC (configuration not stated)	7%	i	22µM*	5%	26%
Cc1cc(C)n2ncc(C(=O)Nc3ccccc3C)c2n1	6%	·	·	·	·
O=C(NCc1cccnc1)C(=O)NCC(c1cccnc1)N1CCN(c2ccc(F)cc2)CC1 (configuration not stated)	0%	i	-15%	-3%	26%
Cc1cc(OCCn2c(C3CC(=O)N(Cc4ccc(F)cc4)C3)nc3ccccc32)ccc1Cl (configuration not stated)	16%	i	?	-4%	-11%
COc1ccccc1NC(=O)N1CCN(c2ccc3nnc(-c4ccc(F)cc4)n3n2)CC1	79µM*	i	-14%	-8%	-1%
Cc1cc(N2CCN(C)CC2)nc2ccc(NC(=O)c3ccc(C(C)(C)C)cc3)cc12	-1%	i	?	13µM*	25µM*
CC1=CC(=O)C2(OC3OC(C)C(O)C(OC(=O)/C=C/c4ccccc4)C3O)C=COC(OC3OC(CO)C(O)C(O)C3O)C12 (configuration not stated)	20%[12.6 µM]	·	0%[20.6 µM]	·	·
COC(=O)c1ccc(NC(=O)CCc2c(C)nc3c(c2C)c(=O)n(C)c(=O)n3C)cc1	3%	i	1%	5%	1%
C=C1C(=O)OC2C(OC(=O)C=C(C)C)C(C)=C3C(=O)C=C(C)C3C(O)C12 (configuration not stated)	-15%[29.8 µM]	·	0%[53.3 µM]	·	·
Cc1cn([C@H]2C[C@H](N[S+](=O)([O-])Cc3ccccc3)[C@@H](CO)O2)c(=O)[nH]c1=O	5%[57.5 µM]	·	·	·	·
O=C1c2ccccc2C(=O)C1c1ccnc2ccccc12	·	·	·	16µM*	?
CC(=O)Nc1cccc(-c2csc(Nc3ccc(C)cn3)n2)c1	·	·	·	·	11µM*
COc1cc(OC)cc(N2CCN(C(=O)Nc3nc4cc(F)ccc4nc3OC)CC2)c1	2%	·	·	·	·
Cc1ccc(/C=C/c2nc3ccccc3n2S(=O)(=O)c2cccc(Cl)c2)cc1	?	i	-12%	3.2µM*	3.2µM*
CC(C)C(C)(C)C(C)(C)C(C)(C)S	32µM*	i	1%	·	·
CN(C)c1ccc(C2O[C@@H](c3ccccc3)C[C@H](c3ccccc3)O2)cc1 (some centres not stated)	-3%[57.5 µM]	·	-2%	·	·
SMILES	NTMT1 inh	GALC G270D up	FH mod	p53null 39C tox	p53null 32C tox
CN(C)C/C=C/C(=O)Nc1ccc(C(=O)Nc2cccc(Nc3ncc(Cl)c(-c4c[nH]c5ccccc45)n3)c2)cc1	50µM*!	·	6%	·	·
CCc1nc(SC)ncc1C(=O)N1CCN(c2cc(C)ccc2C)CC1	89µM*	i	-8%	-9%	-4%
CCOC(=O)c1[nH]c2ccc(OC)cc2c1NC(=S)N1CCN(c2cccc(Cl)c2)CC1	·	·	·	-25%	-9%
CCc1ccccc1NC(=O)Cn1nc(-c2cc(C)ccc2C)c2c(c1=O)CCCC2	89µM*	i	?	22%	-2%
CNCCCOc1cc(F)c(-c2c(Cl)nc3ncnn3c2N[C@@H](C)C(F)(F)F)c(F)c1	28µM*	·	·	·	·
COc1ccc(N2CCN(c3oc(/C=C/c4ccccc4OC)nc3C#N)CC2)cc1	89µM*	i	-18%	-10%	-4%
O=C(CN1C(=O)N/C(=C\c2cccn2-c2cccc(C(=O)O)c2)C1=O)Nc1cccc(F)c1	1%[57.5 µM]	·	·	·	·
O=C(Nc1cccc2c(=O)cc(-c3nn[nH]n3)oc12)c1ccc(OCCCCc2ccccc2)cc1	18µM*	i	?	·	·
CC1(C)CC[C@]2(C(=O)O[C@@H]3O[C@H](CO[C@@H]4O[C@H](CO)[C@@H](O)[C@H](O)[C@H]4O[C@@H]4O[C@H](CO)[C@H](O)[C@H](O)[C@H]4O)[C@@H](O)[C@H](O[C@@H]4O[C@H](CO)[C@@H](O)[C@H](O)[C@H]4O)[C@H]3O)CC[C@]3(C)C(=CCC4[C@@]5(C)CC[C@H](O[C@@H]6OC[C@@H](O)[C@H](O)[C@H]6O)[C@@](C)(C(=O)O)C5CC[C@]43C)[C@@H]2C1 (some centres not stated)	19%[6.45 µM]	·	0%[13.5 µM]	·	·
CCOC(=O)c1c(C)oc2c(Cl)cc(NS(=O)(=O)c3ccc(Cl)c(C)c3)cc12	8%	i	?	5µM*	58%
CC(C)c1c(C(=O)Nc2ccccc2)c(-c2ccccc2)c(-c2ccc(F)cc2)n1CC[C@@H](O)C[C@@H](O)CC(=O)O	35µM*!	i	3%[20.6 µM]	·	·
CCCc1nnc(NC(=O)c2nc(S(=O)(=O)Cc3ccc(C)cc3)ncc2Cl)s1	2%	i	1%	10µM*	-14%
Cc1cn([C@H]2C[C@H](N[S+](=O)([O-])c3ccc4c(c3)OCCO4)[C@@H](CO)O2)c(=O)[nH]c1=O	3%	·	·	·	·
Cc1nc2c(C(=O)NCCc3ccc(Cl)cc3)c[nH]n2c(=O)c1Cc1ccc(Cl)cc1	-5%	i	?	20µM*	?
COc1ccc(C2Nc3ccccc3C(=O)N2CCO)cc1COc1c(C)cc(NC(C)=O)cc1C (configuration not stated)	4%	·	·	·	·
O=C(NCCCNc1nc(Nc2cccc(NC(=O)N3CCCC3)c2)ncc1I)c1cccs1	40µM*	·	-27%	·	·
Oc1ccc(NCc2ccccc2OCc2ccccc2F)cc1	?	i	?	-26%	-2%
Cc1ccc(Sc2ccc(N3CCC(C(=O)Nc4cc(C)cc(C)c4)CC3)nn2)cc1	14%	i	-1%	-23%	?

Screens: PubChem BioAssay, National Center for Advancing Translational Sciences (NCATS)
